Where “and” joins values, the source holds several entries; their conditions need not be identical. Equal values may be shown once. The source holds several records for some structures; these can differ, active in one and inactive in another. Calls of active or inactive are those of the source. Rule for the calls: active = hit-call score of the fitted dose curve at least 0.9, where 1 is the maximum; inactive = score below 0.9.
Tests used:
[1] = read-out: Human Leukocyte Antigen - DR isotype (HLADR), HLA-DRA (gene 3122); assay: BSK_BE3C_HLADR: BioMAP Diversity Plus: BE3C Assay for Human Leukocyte Antigen - DR isotype (HLADR) Biomarker Activity (AID 2283032); conditions: primary human bronchial epithelial cells; actives raise or lower the signal
Procedure, shortened: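 Chemicals are dosed onto BE3C bronchial epithelial cultures of human origin and left 24 h. HLA-DR is then measured by ELISA, and the endpoint is fitted in both directions using DMSO as the activity baseline.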

[2] = read-out: Vascular cell adhesion molecule 1 (VCAM1), VCAM1 (gene 7412); assay: BSK_4H_VCAM1: BioMAP Diversity Plus: 4H Assay for Vascular cell adhesion molecule 1 (VCAM1) Biomarker Activity (AID 2283033); conditions: primary human endothelial cells (HUVEC); actives raise or lower the signal
Procedure, shortened: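 Chemicals are added to primary human umbilical vein endothelial cells. After 24 h, VCAM-1 levels are measured by ELISA. Values come from bidirectional fitting referenced to DMSO.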

[3] = read-out: Interferon-gamma inducible Protein 10 (IP10), CXCL10 (gene 3627); assay: BSK_BE3C_IP10: BioMAP Diversity Plus: BE3C Assay for Interferon-gamma inducible Protein 10 (IP10) Biomarker Activity (AID 2283034); conditions: primary human bronchial epithelial cells; actives raise or lower the signal
Procedure, shortened: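 IP-10 quantified by ELISA serves as the endpoint. Cells: primary human bronchial epithelium, read 24 h after compound addition. Activity is derived by bidirectional fitting with DMSO as negative control.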

[4] = read-out: Monokine induced gamma interferon (MIG), CXCL9 (gene 4283); assay: BSK_BE3C_MIG: BioMAP Diversity Plus: BE3C Assay for Monokine induced gamma interferon (MIG) Biomarker Activity (AID 2283035); conditions: primary human bronchial epithelial cells; actives raise or lower the signal
Procedure, shortened: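 hu bronchial epithelial 1° cells, 24 h cpd; MIG by ELISA; bidirectional fit, DMSO = baseline.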

[5] = read-out: Plasminogen activator inhibitor-1 (PAI1), SERPINE1 (gene 5054); assay: BSK_BE3C_PAI1: BioMAP Diversity Plus: BE3C Assay for Plasminogen activator inhibitor-1 (PAI1) Biomarker Activity (AID 2283037); conditions: primary human bronchial epithelial cells; actives raise or lower the signal
Procedure, shortened: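 Values derive from bidirectional fitting against DMSO baseline of PAI-1 levels, measured by ELISA in human bronchial epithelial cells 24 h after compound addition.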

[6] = read-out: urokinase plasminogen activator (uPA), PLAU (gene 5328); assay: BSK_BE3C_uPA: BioMAP Diversity Plus: BE3C Assay for urokinase plasminogen activator (uPA) Biomarker Activity (AID 2283038); conditions: primary human bronchial epithelial cells; actives raise or lower the signal
Procedure, shortened: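 Using confluent primary human lung bronchial epithelial cultures, we dosed chemicals, waited 24 h, then ran a uPA ELISA, fitting bidirectionally against DMSO.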

[7] = read-out: Interleukin-6 (IL6), IL6 (gene 3569); assay: BSK_CASM3C_IL6: BioMAP Diversity Plus: CASM3C Assay for Interleukin-6 (IL6) Biomarker Activity for (AID 2283040); conditions: primary human coronary artery smooth muscle cells; actives raise or lower the signal
[8] = read-out: Tissue plasminogen activator (tPA), PLAT (gene 5327); assay: BSK_BE3C_tPA: BioMAP Diversity Plus: BE3C Assay for Tissue plasminogen activator (tPA) Biomarker Activity (AID 2283041); conditions: primary human bronchial epithelial cells; actives raise or lower the signal
Procedure, shortened: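 Gain- or loss-of-signal in tPA, measured by ELISA, derived by bidirectional fitting against DMSO. Cells: human primary bronchial epithelial; read at 24 h after chemical dosing.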

[9] = read-out: Interleukin-8 (IL8), CXCL8 (gene 3576); assay: BSK_CASM3C_IL8: BioMAP Diversity Plus: CASM3C Assay for Interleukin-8 (IL8) Biomarker Activity (AID 2283042); conditions: primary human coronary artery smooth muscle cells; actives raise or lower the signal;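 note: IL-8 protein level quantified by ELISA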
[10] = read-out: Human Leukocyte Antigen - DR isotype (HLADR), HLA-DRA (gene 3122); assay: BSK_CASM3C_HLADR: BioMAP Diversity Plus: CASM3C Assay for Human Leukocyte Antigen - DR isotype (HLADR) Biomarker Activity (AID 2283043); conditions: primary human coronary artery smooth muscle cells; actives raise or lower the signal;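 note: cell-surface HLA-DR protein level quantified by ELISA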
[11] = read-out: Macrophage colony-stimulating factor (MCSF), CSF1 (gene 1435); assay: BSK_CASM3C_MCSF: BioMAP Diversity Plus: CASM3C Assay for Macrophage colony-stimulating factor (MCSF) Biomarker Activity (AID 2283044); conditions: primary human coronary artery smooth muscle cells; actives raise or lower the signal;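 note: M-CSF protein amount quantified by ELISA after 24 h exposure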
[12] = read-out: Low-density lipoprotein receptor (LDLR), LDLR (gene 3949); assay: BSK_CASM3C_LDLR: BioMAP Diversity Plus: CASM3C Assay for Low-density lipoprotein receptor (LDLR) Biomarker Activity (AID 2283045); conditions: primary human coronary artery smooth muscle cells; actives raise or lower the signal;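 note: LDLR protein level on the cell surface quantified by ELISA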
[13] = read-out: Monocyte Chemoattractant Protein-1 (MCP1), CCL2 (gene 6347); assay: BSK_CASM3C_MCP1: BioMAP Diversity Plus: CASM3C Assay for Monocyte Chemoattractant Protein-1 (MCP1) Biomarker Activity (AID 2283046); conditions: primary human coronary artery smooth muscle cells; actives raise or lower the signal;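 note: MCP-1 level quantified by ELISA 24 h after dosing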
[14] = BSK_CASM3C_Proliferation: Cell Proliferation Assessment in the BioMAP Diversity Plus: CASM3C Assay (AID 2283047); conditions: primary human coronary artery smooth muscle cells;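 note: sulforhodamine B total protein stain as relative cell number at 560 nm; sub-confluent cells exposed 48 h before staining; fitted both ways against DMSO so gain or loss of cell number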
[15] = read-out: Monokine induced gamma interferon (MIG), CXCL9 (gene 4283); assay: BSK_CASM3C_MIG: BioMAP Diversity Plus: CASM3C Assay for Monokine induced gamma interferon (MIG) Biomarker Activity (AID 2283048); conditions: primary human coronary artery smooth muscle cells; actives raise or lower the signal;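 note: MIG protein level measured by ELISA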
[16] = read-out: serum amyloid A (SAA), SAA1 (gene 6288); assay: BSK_CASM3C_SAA: BioMAP Diversity Plus: CASM3C Assay for serum amyloid A (SAA) Biomarker Activity (AID 2283049); conditions: primary human coronary artery smooth muscle cells; actives raise or lower the signal;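 note: SAA protein level quantified by ELISA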
[17] = BSK_CASM3C_SRB: Viability Assessment in the BioMAP Diversity Plus: CASM3C Assay (AID 2283050); conditions: primary human coronary artery smooth muscle cells;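 note: total protein by SRB staining as cytotoxicity measure in parallel cultures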
[18] = read-out: Thrombomodulin, THBD (gene 7056); assay: BSK_CASM3C_Thrombomodulin: BioMAP Diversity Plus: CASM3C Assay for Thrombomodulin Biomarker Activity (AID 2283051); conditions: primary human coronary artery smooth muscle cells; actives raise or lower the signal;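 note: thrombomodulin protein level measured by ELISA 24 h after dosing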
[19] = read-out: Transforming growth factor beta 1 (TGFb1), TGFB1 (gene 7040); assay: BSK_BE3C_TGFb1: BioMAP Diversity Plus: BE3C Assay for Transforming growth factor beta 1 (TGFb1) Biomarker Activity (AID 2283036); conditions: primary human bronchial epithelial cells; actives raise or lower the signal
Procedure, shortened: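 Bronchial epithelial primary cells are treated with test chemical, then TGF-b1 is quantified by ELISA after 24 hours. Values derive from bidirectional fitting against DMSO, with cytotoxicity checked by SRB staining in parallel cultures.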

Measured: AC50

O=C(O)CCC(F)(F)C(F)(F)C(F)(F)C(F)(F)C(F)(F)C(F)(F)F
not listed: [19]
inactive: all other assays above

O=C1OC2(c3ccccc31)c1cc(I)c(O)c(I)c1Oc1c2cc(I)c(O)c1I
inactive: [9] | [10] | [12] | [14] | [15] | [16] | [17]
active: [1] 4.33 µM | [3] 13.6 µM | [4] 19.9 µM | [19] 3.9 µM | [5] 4.07 µM | [6] 8.35 µM | [7] 900 nM | [8] 5.58 µM | [11] 3.7 µM | [13] 6.12 µM | [18] 2.38 µM

O=C(CC(=O)C(F)(F)C(F)(F)C(F)(F)F)c1cccs1
active: [1] 20.4 µM and 23.8 µM | [2] 27.6 µM and 31 µM | [3] 19.5 µM and 18.9 µM | [4] 24.6 µM and 42 µM | [5] 10.9 µM and 10 µM | [6] 47.4 µM and 46 µM | [7] 38.1 µM and 20.8 µM | [8] 22.3 µM and 20.7 µM | [10] 47.3 µM and 50.5 µM | [11] 45.2 µM and 48.9 µM | [12] 40.2 µM and 32.8 µM | [13] 45.5 µM and 45.9 µM | [14] 30 µM and 24.6 µM | [15] 42 µM and 50.2 µM | [16] 41.2 µM and 43.4 µM | [17] 45.6 µM and 44.6 µM | [18] 54.4 µM
inactive: [9] | [18]

Cc1ccc(C(=O)c2ccccc2)cc1
active: [2] 30.2 µM | [9] 0.0224 µM | [10] 3.97 µM
inactive: all other assays above

CN(CCO)S(=O)(=O)C(F)(F)C(F)(F)C(F)(F)C(F)(F)C(F)(F)C(F)(F)C(F)(F)C(F)(F)F
inactive: [1] | [2] | [3] | [4] | [5] | [6] | [7] | [8] | [9] | [10] | [11] | [12] | [13] | [14] | [15] | [16] | [17] | [18]
active: [15] 29.3 nM

O=C(NO)c1ccccc1
active: [11] 2.51 µM
inactive: all other assays above

From PubChem BioAssay (EPA / NIEHS)
